Experimental data taken from PubChem BioAssay.
The source made the active and inactive calls.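 How the source made its calls, unless noted: active means normalized viability below 100% at a tested concentration; inactive means the rest.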

Columns and labels:
[1] = sensitizers of A549 cells to miR-34 induction, primary screen, imaging, A549 dox-inducible miR-34, nuclei and caspase counts (AID 1347080;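 active means compounds whose cell count with miR-34 switched on is under 0.7 times the count with it off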); details: A549 miR-34 inducible, Hoechst nuclei count, 48 h
[2] = survival rescue of mitochondrial mutant cells in low glucose, primary screen, MELAS cybrids, Rieske KO mouse fibroblasts, CellTiter-Glo (AID 1508586;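 active means mean z-score across replicates of 1.96 or higher in either the MELAS or the Rieske mutant cell line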;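 further: z relative to plate mean and SD of compound and empty wells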)
[3] = ovarian cancer cell viability with rucaparib, profiling panel, oncology-focused library, rucaparib conditional (AID 1508598); details: patient-derived ovarian cancer cells, CellTiter-Glo viability, 144 h, stronger effect = lower value
[4] = stronger effect = lower value, cell number ratio, induced over uninduced
[5] = measured here: relative caspase fold change +Dox/-Dox
[6] = measured here: total cells with miR-34 induction, stronger effect = lower value
[7] = measured here: total cells without miR-34 induction
[8] = MELAS cybrid survival, CellTiter-Glo 48 h, stronger effect = higher value
[9] = Rieske KO mouse fibroblast survival, CellTiter-Glo 72 h

With C[C@@]12C(=O)N(c3ccc(C(=O)Nc4cccc5cccnc45)cc3)C(=O)[C@@H]1C1C=CC2C1 (stereo partly drawn) the fold change [1, 4] was 1.75 (inactive), the fold change [1, 5] was 0.793 and the cell count [1, 6] was 7280. The cell count [1, 7] was 4160, the z-score [2, 8] was 0.0501 (inactive) and the z-score [2, 9] was -0.119.

For O=C(c1ccccc1)c1ccc2nc(NC(=O)c3csc(C4CCN(c5ncnc6ccsc56)CC4)n3)[nH]c2c1, the fold change [1, 4] was 1.1 (inactive), the fold change [1, 5] was 0.341 and the cell count [1, 6] was 2690. For the same molecule, the cell count [1, 7] was 2460, the z-score [2, 8] was -0.654 (inactive) and the z-score [2, 9] was -0.043.

With O=C(NS(=O)(=O)c1ccc(Br)s1)c1ccc(Cl)cc1Cl the fold change [1, 4] was 0.902 (inactive), the fold change [1, 5] was 0.488 and the cell count [1, 6] was 7360. For the same molecule, the cell count [1, 7] was 8160, the z-score [2, 8] was -0.252 (inactive) and the z-score [2, 9] was -0.754.

In the case of CCC(=O)OCC(=O)[C@]1(OC(=O)CC)C(C)C[C@H]2[C@@H]3CCC4=CC(=O)C=C[C@]4(C)[C@]3(Cl)C(O)C[C@@]21C (stereo partly drawn), the fold change [1, 4] is reported as 0.952 (inactive), the fold change [1, 5] is reported as 0.747 and the cell count [1, 6] is reported as 5950. For the same molecule, the cell count [1, 7] was 6250, the z-score [2, 8] was -0.503 (inactive) and the z-score [2, 9] was -0.134.

With CC(C)(F)CC(NC(c1ccc(-c2ccc(S(C)(=O)=O)cc2)cc1)C(F)(F)F)C(=O)NC1(C#N)CC1 (stereo not drawn) the fold change [1, 4] was 0.826 (inactive), the fold change [1, 5] was 0.999 and the cell count [1, 6] was 7020. For the same molecule, the cell count [1, 7] was 8500, the z-score [2, 8] was -0.379 (inactive) and the z-score [2, 9] was -0.123.

With COC1C(=O)[C@]2(C)C(OC)C[C@H]3OC[C@@]3(OC(C)=O)[C@H]2C(OC(=O)c2ccccc2)[C@@]2(O)CC(OC(=O)C(O)C(NC(=O)OC(C)(C)C)c3ccccc3)C(C)=C1C2(C)C (stereo partly drawn) the fold change [1, 4] was 1.03 (inactive), the fold change [1, 5] was 0.843 and the cell count [1, 6] was 2690. The cell count [1, 7] was 2620, the z-score [2, 8] was 1.6 (inactive) and the z-score [2, 9] was -0.148.

For COc1cc2c(cc1Cc1cccc(Cl)c1F)c(=O)c(C(=O)O)cn2C(CO)C(C)C (stereo not drawn), the fold change [1, 4] was 0.611 (active), the fold change [1, 5] was 1.26 and the cell count [1, 6] was 3970. For the same molecule, the cell count [1, 7] was 6500, the z-score [2, 8] was -0.198 (inactive) and the z-score [2, 9] was 0.532.

With OCC1OC(O[C@]2(CCl)OC(CCl)C(O)C2O)C(O)C(O)C1Cl (stereo partly drawn) the fold change [1, 4] was 0.895 (inactive), the fold change [1, 5] was 0.674 and the cell count [1, 6] was 8040. The cell count [1, 7] was 8990, the z-score [2, 8] was -0.278 (inactive) and the z-score [2, 9] was -0.16.

With CCOC(=O)Nc1cc(-c2ccc(C)c(NS(C)(=O)=O)c2)nn2c(C)nnc12 the fold change [1, 4] was 1.01 (inactive), the fold change [1, 5] was 0.716 and the cell count [1, 6] was 4010. For the same molecule, the cell count [1, 7] was 3970, the z-score [2, 8] was -0.585 (inactive) and the z-score [2, 9] was -4.44.

In the case of CCC(=O)O[C@@]1(C(=O)CCl)[C@@H](C)C[C@H]2[C@@H]3CCC4=CC(=O)C=C[C@]4(C)[C@]3(F)[C@H](O)C[C@@]21C, the fold change [1, 4] is reported as 0.838 (inactive), the fold change [1, 5] is reported as 0.869 and the cell count [1, 6] is reported as 5560. For the same molecule, the cell count [1, 7] was 6630, the z-score [2, 8] was -0.516 (inactive) and the z-score [2, 9] was -0.656.

For CCN1CC(C)n2c(c(O)c3c(=O)n(Cc4ccc(F)c(Cl)c4)nc(C(=O)NC)c32)C1=O (stereo not drawn), the fold change [1, 4] was 1.07 (inactive), the fold change [1, 5] was 0.451 and the cell count [1, 6] was 7640. For the same molecule, the cell count [1, 7] was 7150, the z-score [2, 8] was -0.423 (inactive) and the z-score [2, 9] was 0.325.

With O=C(O)c1ccc(C=C2SC(=S)N(c3cccc(C(F)(F)F)c3)C2=O)cc1 the fold change [1, 4] was 0.824 (inactive), the fold change [1, 5] was 0.518 and the cell count [1, 6] was 6780. The cell count [1, 7] was 8220, the z-score [2, 8] was -0.207 (inactive) and the z-score [2, 9] was -3.49.

In the case of O=C(O)C1=COC(OC2OC(CO)C(O)C(O)C2O)[C@@H]2C(CO)=CC[C@H]12 (stereo partly drawn), the fold change [1, 4] is reported as 0.954 (inactive), the fold change [1, 5] is reported as 1.02 and the cell count [1, 6] is reported as 9820. The cell count [1, 7] was 10300, the z-score [2, 8] was -0.392 (inactive) and the z-score [2, 9] was 0.447.

In the case of O=C(C=Cc1ccccc1)NC(NC(=S)Nc1cccc2cccnc12)C(Cl)(Cl)Cl (stereo not drawn), the fold change [1, 4] is reported as 0.979 (inactive), the fold change [1, 5] is reported as 0.343 and the cell count [1, 6] is reported as 6780. For the same molecule, the cell count [1, 7] was 6920, the z-score [2, 8] was -0.276 (inactive) and the z-score [2, 9] was 0.21.

For C[C@]12CC[C@H]3c4ccc(OC(=O)c5ccccc5)cc4CC[C@H]3[C@@H]1CCC2O (stereo partly drawn), the fold change [1, 4] was 0.921 (inactive), the fold change [1, 5] was 0.673 and the cell count [1, 6] was 8340. The cell count [1, 7] was 9050, the z-score [2, 8] was -0.15 (inactive) and the z-score [2, 9] was -0.151.

For CC(C)NCCCn1c(Sc2cc3c(cc2I)OCO3)nc2c(N)ncnc21, the fold change [1, 4] was 1.06 (inactive), the fold change [1, 5] was 0.435 and the cell count [1, 6] was 2580. For the same molecule, the cell count [1, 7] was 2430, the z-score [2, 8] was 3.04 (active) and the z-score [2, 9] was -0.929. The viability ([3]; at 0.000305 µM, OCI-C5x cells, with rucaparib 10 µM, 100% = cells with rucaparib alone) was 125% (inactive), the viability ([3]; at 0.000305 µM, OCI-C5x cells, without rucaparib) was 112% (inactive) and the viability ([3]; at 0.000305 µM, OCI-P5x cells, with rucaparib 20 µM, 100% = cells with rucaparib alone) was 95.1% (active). The viability ([3]; at 0.000305 µM, OCI-P5x cells, without rucaparib) was 94.7% (active), the viability ([3]; at 0.00122 µM, OCI-C5x cells, with rucaparib 10 µM, 100% = cells with rucaparib alone) was 129% (inactive) and the viability ([3]; at 0.00122 µM, OCI-C5x cells, without rucaparib) was 108% (inactive). The viability ([3]; at 0.00122 µM, OCI-P5x cells, with rucaparib 20 µM, 100% = cells with rucaparib alone) was 102% (inactive), the viability ([3]; at 0.00122 µM, OCI-P5x cells, without rucaparib) was 94.3% (active) and the viability ([3]; at 0.00488 µM, OCI-C5x cells, with rucaparib 10 µM, 100% = cells with rucaparib alone) was 119% (inactive). For the same molecule, the viability ([3]; at 0.00488 µM, OCI-C5x cells, without rucaparib) was 107% (inactive), the viability ([3]; at 0.00488 µM, OCI-P5x cells, with rucaparib 20 µM, 100% = cells with rucaparib alone) was 99.8% (active) and the viability ([3]; at 0.00488 µM, OCI-P5x cells, without rucaparib) was 98.3% (active). For the same molecule, the viability ([3]; at 0.0195 µM, OCI-C5x cells, with rucaparib 10 µM, 100% = cells with rucaparib alone) was 126% (inactive), the viability ([3]; at 0.0195 µM, OCI-C5x cells, without rucaparib) was 122% (inactive) and the viability ([3]; at 0.0195 µM, OCI-P5x cells, with rucaparib 20 µM, 100% = cells with rucaparib alone) was 101% (inactive). For the same molecule, the viability ([3]; at 0.0195 µM, OCI-P5x cells, without rucaparib) was 97.9% (active), the viability ([3]; at 0.0781 µM, OCI-C5x cells, with rucaparib 10 µM, 100% = cells with rucaparib alone) was 139% (inactive) and the viability ([3]; at 0.0781 µM, OCI-C5x cells, without rucaparib) was 127% (inactive). The viability ([3]; at 0.0781 µM, OCI-P5x cells, with rucaparib 20 µM, 100% = cells with rucaparib alone) was 105% (inactive), the viability ([3]; at 0.0781 µM, OCI-P5x cells, without rucaparib) was 107% (inactive) and the viability ([3]; at 0.313 µM, OCI-C5x cells, with rucaparib 10 µM, 100% = cells with rucaparib alone) was 143% (inactive). For the same molecule, the viability ([3]; at 0.313 µM, OCI-C5x cells, without rucaparib) was 60.7% (active), the viability ([3]; at 0.313 µM, OCI-P5x cells, with rucaparib 20 µM, 100% = cells with rucaparib alone) was 15.7% (active) and the viability ([3]; at 0.313 µM, OCI-P5x cells, without rucaparib) was 9.78% (active). For the same molecule, the viability ([3]; at 1.25 µM, OCI-C5x cells, with rucaparib 10 µM, 100% = cells with rucaparib alone) was 77.5% (active), the viability ([3]; at 1.25 µM, OCI-C5x cells, without rucaparib) was 33.9% (active) and the viability ([3]; at 1.25 µM, OCI-P5x cells, with rucaparib 20 µM, 100% = cells with rucaparib alone) was 17.3% (active). The viability ([3]; at 1.25 µM, OCI-P5x cells, without rucaparib) was 8.78% (active), the viability ([3]; at 5 µM, OCI-C5x cells, with rucaparib 10 µM, 100% = cells with rucaparib alone) was 15.7% (active) and the viability ([3]; at 5 µM, OCI-C5x cells, without rucaparib) was 9.3% (active). For the same molecule, the viability ([3]; at 5 µM, OCI-P5x cells, with rucaparib 20 µM, 100% = cells with rucaparib alone) was 7.34% (active) and the viability ([3]; at 5 µM, OCI-P5x cells, without rucaparib) was 6.28% (active).
